# Measurements published in PubChem BioAssay AID651812 (National Center for Advancing Translational Sciences (NCATS), 2012).
# Hit rate of the full screen: of about 2,100 compounds, about 650 (31%) were called active. Another 16% or so got no clear call; they are omitted. Calls follow the shape of the dose curve; as a rule, active = well fitted inhibition curve with a large enough effect; inconclusive = small, poorly fitted or top-dose-only effect; inactive = flat fitted curve, though single readings scatter. The list shows a part of the results.
# Assay: qHTS for inhibitors of Vif-A3G interactions: Cherry picks; also: nearly all actives have a fitted effect of over 80% in size; as to activity, negative = fluorescence increase: % of control where 0% means no effect
# Settings: HeLa A3G-eYFP + Vif (tagged APOBEC3G with the HIV-1 protein that degrades it), 24 h; Potency: eYFP fluorescence increase; series mostly up to 36.9 µM; activity, negative = fluorescence increase: at the top concentration
# Procedure, shortened: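 HeLa cells stably expressing A3G-eYFP and Vif, cultured overnight then exposed to compounds at several concentrations for 24 hours at 37 C, 5% CO2; cellular yellow fluorescence (488 nm ex, 500-530 nm em) imaged on Acumen, MG132 positive control.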
# Potency is read from the fitted curve at half-maximal effect.
Compound,"activity, negative = fluorescence increase",Potency
S=C(NC1CCCCC1)N(CCc1ccccc1)CCc1ccccc1,-9.72% [at 46.1 µM] (inactive),–
CC1(C(=O)NCc2cccs2)Cc2c(-c3ccc(C(N)=O)cc3)ccnc2O1 (configuration not stated),-1.21% (inactive),–
COc1ccc2oc(=O)c(-c3nc4ccccc4o3)cc2c1,–,20.6 µM (active)
O=[N+]([O-])c1ccc(C2=NN(c3ccccc3)C(c3ccco3)C2)cc1 (configuration not stated),–,1.25 µM (active)
Cc1ccc(NC(=O)c2ccc(NCc3ccco3)c([N+](=O)[O-])c2)cc1Cl,–,18.4 µM (active)
COc1ccc(C(=O)NC(=S)NCc2cccnc2)cc1Cl,10.5% [at 46.1 µM] (inactive),–
Cc1cc(C)n(-c2nnc3n2N=C(c2c[nH]c4ccccc24)CS3)n1,-5.16% (inactive),–
CN(C)c1ccc(/C=C/c2ccnc3ccccc23)cc1N,-16% [at 46.1 µM] (inactive),–
CN(C)c1ccc(/C=C/c2ccnc3ccc(Br)cc23)cc1,–,2.59 µM (active)
CC(=O)c1cccc(-c2ccnc3c2CC(C(=O)Nc2cccc(NS(C)(=O)=O)c2)O3)c1 (configuration not stated),-7.08% (inactive),–
O=C(NCc1ccc2c(c1)OCO2)c1cc([N+](=O)[O-])ccc1N1CCCCC1,-15.2% (inactive),–
Clc1ccc(/C=N/NC2=Nc3cccc4cccc2c34)cc1,–,18.4 µM (active)
Cc1ccsc1/C=N\NC(=O)c1n[nH]c2c1CCC2,-28.6% (inactive),–
Cc1cc(C)nc(Nc2n[nH]c(COc3cccc4ccccc34)n2)n1,1.35% (inactive),–
COc1ccccc1CNC(=O)c1ccc(Nc2nc3ccccc3n3nnnc23)cc1,–,20.6 µM (active)
Fc1cccc(Cc2c(-c3ccco3)nc3ccc(Br)cn23)c1,-9.28% (inactive),–
CN1C/C(=C\c2ccc(N3CCOCC3)cc2)C(=O)/C(=C/c2ccc(N3CCOCC3)cc2)C1,–,18.4 µM (active)
COc1ccc(S(=O)(=O)N2CCN(C(=O)c3ccc([N+](=O)[O-])o3)CC2)cc1,1.28% (inactive),–
CC1C/C(=N\NC(N)=S)c2cc(Cl)ccc2S1 (configuration not stated),6.57% [at 46.1 µM] (inactive),–
Cc1cc(NC(=O)Nc2nnc(N(C)Cc3ccccc3)s2)ccc1Br,-0.0185% [at 46.1 µM] (inactive),–
Cc1ccc(S(=O)(=O)Nc2cc(Cl)c(O)c3ncccc23)cc1,-0.848% (inactive),–
CCOC(=O)c1ccc(/C=C2/C=C(c3ccccc3)N(c3ccc(Cl)c(C(=O)O)c3)C2=O)cc1,–,20.6 µM (active)
Cc1cc(N2CCN(c3ccc([N+](=O)[O-])c4cccnc34)CC2)c2ccccc2n1,–,20.6 µM (active)
Cc1cc(C)nc(Nc2nc(C(N)Cc3ccccc3)cs2)n1 (configuration not stated),-0.643% (inactive),–
COc1ccc(-c2cc(NC=O)c3ncc(-c4ccc(C(C)=O)cc4)n3c2)cc1OC,1.8% (inactive),–

Compound,"activity, negative = fluorescence increase",Potency
COc1ccc(C2C(C#N)=C(N)Oc3cc(N)ccc32)cc1OC (configuration not stated),-7.81% (inactive),–
O=C(N/N=C/c1ccc2c(c1)OCO2)c1cccc2ccccc12,-1.42% (inactive),–
N#CC1=C(N)Oc2cc(N)ccc2C1c1cccc(Br)c1 (configuration not stated),-12.2% (inactive),–
COc1cccc(CNCCSc2nnnn2C)c1OCc1ccc(F)cc1,2.21% [at 46.1 µM] (inactive),–
O=C(NCc1ccccc1C(F)(F)F)c1cccc2c1C(=O)c1ccc(N3CCC(N4CCCCC4)CC3)cc1S2(=O)=O,–,20.6 µM (active)
O=S(=O)(Nc1nc2ccccc2nc1N1CCN(c2ccccc2)CC1)c1ccc(F)cc1,-15.1% [at 46.1 µM] (inactive),–
Cc1cc2ccccn2c1C(=O)c1ccc([N+](=O)[O-])o1,–,18.4 µM (active)
COc1cc(S(=O)(=O)Nc2ccccc2N2CCCCC2)ccc1NC(C)=O,2.56% (inactive),–
Cc1cnc(NC(=O)CC(C)c2ccccc2)s1 (configuration not stated),2.19% (inactive),–
CC(C)(C)C(=O)/C(=C/c1ccc(Cl)cc1)n1cncn1,1.11% (inactive),–
COc1ccc(C2C(C#N)=C(N)Oc3c2ccc2cccnc32)cc1OC (configuration not stated),-2.64% (inactive),–
Cc1cccc(Cn2c(=O)n(CCCC(=O)NCc3ccco3)c(=O)c3ccccc32)c1,-0.125% (inactive),–
Cc1ccc(N=C2NC(=O)CC(C(=O)Nc3ccc4c(c3)OCO4)S2)cc1 (configuration not stated),-1.13% (inactive),–
COC(=O)c1cc(C(=O)N2CCN(c3ccccc3OC)CC2)cc([N+](=O)[O-])c1,-5.78% (inactive),–
CC(=O)N/N=C/c1cc(C(C)C)cc(/C=N/NC(C)=O)c1O,–,23.1 µM (active)
CCOC(=O)c1c(NC(=O)c2ccc(S(=O)(=O)N3CCC(C)CC3)cc2)sc2c1CCN(C)C2,–,18.4 µM (active)
COc1cc(-c2cc(NC=O)c3ncc(-c4ccc(C(C)=O)cc4)n3c2)cc(OC)c1OC,0.567% (inactive),–
CS(=O)(=O)Nc1ccc(C2=NN(S(C)(=O)=O)C(c3ccc4nccnc4c3)C2)cc1 (configuration not stated),-0.0277% [at 46.1 µM] (inactive),–
COc1ccc(C(C)(O)c2nc(-c3ccccc3OC)cs2)cc1 (configuration not stated),-6.82% (inactive),–
CC(C)OC(=O)c1c2c(n3ccccc13)C(=O)c1ccccc1C2=O,–,10.3 µM (active)
O=[N+]([O-])c1ccc(/C=N/Nc2ccc3ccccc3c2)o1,–,4.44 µM (active)
Cc1nc2c3cc(F)ccc3n(Cc3ccccc3F)c2s1,-11.9% (inactive),–
CC(=O)Nc1ccc(-c2ccnc3c2CC(C(=O)NCc2cccc(Cl)c2)O3)cc1 (configuration not stated),-14.7% (inactive),–
Cc1nc2cc(NC(=O)CSc3nc4c(C)cccc4cc3C#N)ccc2s1,–,13 µM (active)
O=c1[nH]ncc2c3ccccc3n(Cc3cccc(Cl)c3)c12,–,23.1 µM (active)

Compound,"activity, negative = fluorescence increase",Potency
COC(=O)c1sc(-c2cccs2)cc1NC(=O)/C=C/C(=O)O,4.29% (inactive),–
CC(=O)Nc1cccc(-c2ccnc3c2CC(C(=O)NCc2ccco2)O3)c1 (configuration not stated),-4.86% (inactive),–
CS(=O)(=O)Nc1cccc(C2=NN(S(C)(=O)=O)C(c3ccc4c(c3)OCO4)C2)c1 (configuration not stated),-7.77% (inactive),–
CCCOc1ccc2cc(C(=O)NCc3ccccc3)c(=O)oc2c1,-0.451% [at 46.1 µM] (inactive),–
CC(C)n1cc(/C=C/c2cc[n+](C)cc2)c2ccccc21,–,0.25 µM (active)
CO/N=C/c1ccc(OC)c(Oc2nc(OC)cc(OC)n2)c1,-8.03% (inactive),–
O=C(O)c1ccc(NS(=O)(=O)c2cccc(C(=O)Nc3ccccc3[N+](=O)[O-])c2)cc1,-3.19% (inactive),–
COc1ccc(NS(=O)(=O)c2cc(NC(=O)c3ccc(=O)[nH]c3)ccc2N2CCCC2)cc1,-9.79% (inactive),–
COc1ccc(NC(=O)c2cc(-c3ccccc3OC)on2)cc1,0.515% (inactive),–
COc1ccc2c(c1)c(/C=C/c1cc[n+](C)cc1)cn2C,–,1.98 µM (active)
CC1CC(=O)C2=C(C1)OC(N)=C(C#N)C2c1coc2ccccc2c1=O (configuration not stated),–,23.1 µM (active)
CC(C)N1CCc2c(sc(NC(=O)c3cc4cc([N+](=O)[O-])ccc4s3)c2C(N)=O)C1,-27.5% [at 46.1 µM] (inactive),–
O=C(O)c1ccccc1N/N=C/c1c(Sc2nnnn2-c2ccccc2)nc2ccccn2c1=O,–,3.53 µM (active)
Cc1ccc2nc(/C(C#N)=C/c3ccc(-c4ccccc4C(=O)O)o3)[nH]c2c1,–,3.26 µM (active)
O=C(CN1C(=O)S/C(=C\c2cc(Cl)c(O)c(Cl)c2)C1=O)Nc1ccccc1,–,20.6 µM (active)
COc1ccc(S(=O)(=O)N2c3ccccc3OCC2CC(=O)O)cc1 (configuration not stated),-10.8% (inactive),–
O=C(OCCC12CC3CC(CC(C3)C1)C2)c1ccc(NCc2cc(O)ccc2O)cc1,-3.77% (inactive),–
COc1cc(C(=O)Nc2ccc3c(c2)ncn3C)cc(OC)c1OC,-5.75% (inactive),–
C=C(/C=C/c1ccc(N(C)C)cc1)c1nc2ccccc2s1,–,18.4 µM (active)
Nc1nc(-c2cc(O)ccc2[N+](=O)[O-])cc(-c2ccccc2)c1[N+](=O)[O-],–,15.8 µM (active)
c1ccc(C2CNCc3c2ccc2ccccc32)cc1 (configuration not stated),-2.66% (inactive),–
CC1(C(=O)NCc2ccccc2)Cc2c(-c3cccc(C(N)=O)c3)ccnc2O1 (configuration not stated),-25.2% (inactive),–
CN1/C(=C\C=C(/C#N)C(=O)Nc2ccccc2F)C(C)(C)c2ccccc21,–,9.2 µM (active)
C/C(=N\NC(=O)c1c(Cl)c(C)nn1C)c1ccc(NC(=O)C2CCC2)cc1,-3.25% (inactive),–
N#CC(C(=S)Nc1ccccc1)c1nc2ccccc2[nH]1 (configuration not stated),-46.8% [at 46.1 µM] (inactive),–

Compound,"activity, negative = fluorescence increase",Potency
CCc1nnc(NC(=O)CSc2nnc(-c3ccccc3O)n2-c2ccc(C)cc2C)s1,-6.03% (inactive),–
O=C(CSc1n[nH]c(-c2ccccn2)n1)Nc1ccc(Cl)cc1,3.07% [at 46.1 µM] (inactive),–
O=C(N/N=C/c1cccc2ccccc12)c1n[nH]c2c1CCCC2,-9.91% (inactive),–
O=[N+]([O-])c1ccccc1C=NNC(=S)NN=Cc1ccccc1[N+](=O)[O-],-14.3% (inactive),–
Cc1nn(-c2ccc(F)cc2)c(Cl)c1/C=C1\C(=O)Nc2ccccc21,-7.22% (inactive),–
Cc1cc(C)nc(-n2nc(C)cc2NC(=O)c2ccc(F)cc2F)n1,4.33% [at 46.1 µM] (inactive),–
Cc1cccc2cc3c(N)c(C(=O)N4CCCc5ccccc54)sc3nc12,–,14.6 µM (active)
Cc1ccc2c(CC(=O)NCc3ccco3)coc2c1C,-4.36% (inactive),–
Cc1cccc(N2CCN(C(=O)c3cccc(N4CCCC4=O)c3)C(C)C2)c1 (configuration not stated),-3.43% (inactive),–
C/C(CC(=O)NCc1ccco1)=N\NC(=O)COc1ccc(Cl)cc1Cl,-8.79% (inactive),–
O=C(/C=C/c1ccco1)N1CCc2ccccc21,-6.03% [at 46.1 µM] (inactive),–
O=C(N/N=C/c1ccc2c(c1)OCO2)c1ccc2c(c1)OCCO2,-9.25% (inactive),–
C=CCNC(=S)N/N=C(\C)c1ccc(OC)cc1,6.78% [at 46.1 µM] (inactive),–
COc1ccc(OC)c(/C=C/c2nc3ccccc3[nH]c2=O)c1,–,18.4 µM (active)
O=C1c2ccccc2-c2onc3c(N4CCN(C5CCCCC5)CC4)cc(NCCO)c1c23,–,4.61 µM (active)
Cc1cc2nc(SCCOC(=O)Nc3cccc(Cl)c3)nc(C)c2cc1C,4.01% [at 46.1 µM] (inactive),–
CCOC(=O)C(=Cc1ccc(-n2cncn2)cc1)C(=O)OCC,-2.14% (inactive),–
O=C(OCC12CC3CC(CC(C3)C1)C2)c1ccc(NCc2cc(O)ccc2O)cc1,1.57% [at 46.1 µM] (inactive),–
Cc1ccc(C2NC(=O)c3ccccc3N2)s1 (configuration not stated),-2.05% (inactive),–
C[C@]1(O)CC(=O)C=C[C@H]1Nc1ccccc1,3.1% (inactive),–
CCC(=O)NC(=S)Nc1cccc(Cl)c1N1CCCC1,-1.38% [at 46.1 µM] (inactive),–
CC[n+]1ccccc1/C=C1\Sc2ccc(C)cc2N1C,–,20.6 µM (active)
